Source: PubChem BioAssay (National Center for Advancing Translational Sciences (NCATS))
SMN2 splice up: qHTS Assay for Enhancers of SMN2 Splice Variant Expression | HEK293 SMN2-luciferase splicing reporter, luminescence, 30-36 h | Potency, µM (doses to about 46.1 µM), without a hit: at the top dose activity change, positive = activation, hits mostly activators | hit rate 2.8% among 210,000; also: % of control where 0% means no effect; nearly all actives have a fitted effect of over 55% in size
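HEK293 cells carry an SMN2 minigene-luciferase reporter in which exon 7 inclusion puts luciferase in frame. Cells were seeded at 2000 cells/well, attached for 10-12 hours, then exposed to compounds for 30-36 hours at 37C before ONE-Glo luminescence.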
NPC1 prom act: qHTS Assay for NPC1 Promoter Activators; Huh7 NPC1 promoter luciferase reporter, 24 h; Potency, µM (series often up to 9.22 µM), inactives show at the top dose activation, most hits filed as activators; hit rate 2.4% among 320,000; also: % of control where 0% means no effect; nearly all actives have a fitted effect of over 60% in size
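Quantitative HTS used a cell-based reporter: Huh7 cells stably bearing the NPC1 promoter upstream of luciferase were treated with compounds for 24 h, and promoter activation was read as luminescence.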
p53 reactivator: qHTS assay for re-activators of p53 using a Luc reporter | hit rate 0.063% among 320,000 | H1299 p53-A138V BP100-luciferase reporter, luminescence, 24 h | Potency, µM (series often up to 92.2 µM), for inactives: at the top dose activity change, positive = activation, usual class: activators | AID 504706, 2011; also: % of control where 0% means no effect; nearly all actives have a fitted effect of over 45% in size
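p53-null H1299 cells stably carrying temperature-sensitive p53-A138V and a BP100-luciferase reporter were pinned with compounds (4-point, 1:5 series) and held 24 hrs at 37 deg C. Luminescence was read 10 min after detection reagent.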
ELG1 genotox: qHTS screen for small molecules that induce genotoxicity in human embryonic kidney (HEK293T) cells expressing luciferase-tagged ELG1 | Potency, µM (titrated, usually from 46 µM), for the others: at the highest dose activity change, positive = activation, most hits filed as activators | hit rate 1.3% among 330,000 | AID 504466, 2011 | HEK293T ELG1-luciferase reporter, luminescence, 16 h; also: % of control where 0% means no effect; nearly all actives have a fitted effect of over 60% in size
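Step 1: seed 2,000 HEK293T ELG1-luciferase cells per well. Step 2: add compound or DMSO, incubate 16 hr at 37 °C. Step 3: ONE-Glo, 30 min at room temperature, read luminescence.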
Rab9 promoter act: qHTS Assay for Rab9 Promoter Activators | Huh7 Rab9 promoter-luciferase reporter, luminescence, 24 h | hit rate 2.8% among 320,000 | Potency, µM (highest dose often 9.22 µM), for inactives: at the top dose activation, negative = inhibition, usual class: activators | AID 485297, 2010; also: % of control where 0% means no effect; nearly all actives have a fitted effect of over 60% in size
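Rab9 promoter-driven luciferase in stably transfected Huh7 cells; 1500 cells/well rested 2 h, exposed to compound in DMSO for 24 h at 37 °C, 5% CO2. Luminescence read 10 min after adding luciferase reagent at ambient temperature.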
FLuc modulator: qHTS profiling assay for firefly luciferase inhibitor/activator using purifed enzyme and Km concentrations of substrates (counterscreen for miR-21 project); Luciferin 4-monooxygenase (Photinus pyralis), P08659; purified FLuc, Km substrates, luminescence inhibition; Potency, µM (top dose mostly 57.5 µM), for inactives: at the highest dose activity change, negative = inhibition, usual class: inhibitors; hit rate 6.9% among 360,000; AID 588342, 2011;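 also: plate controls were vehicle for no effect and reference inhibitor for full effect; nearly all actives have a fitted effect of over 55% in size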
Target sequence (P08659 whole entry, looked up): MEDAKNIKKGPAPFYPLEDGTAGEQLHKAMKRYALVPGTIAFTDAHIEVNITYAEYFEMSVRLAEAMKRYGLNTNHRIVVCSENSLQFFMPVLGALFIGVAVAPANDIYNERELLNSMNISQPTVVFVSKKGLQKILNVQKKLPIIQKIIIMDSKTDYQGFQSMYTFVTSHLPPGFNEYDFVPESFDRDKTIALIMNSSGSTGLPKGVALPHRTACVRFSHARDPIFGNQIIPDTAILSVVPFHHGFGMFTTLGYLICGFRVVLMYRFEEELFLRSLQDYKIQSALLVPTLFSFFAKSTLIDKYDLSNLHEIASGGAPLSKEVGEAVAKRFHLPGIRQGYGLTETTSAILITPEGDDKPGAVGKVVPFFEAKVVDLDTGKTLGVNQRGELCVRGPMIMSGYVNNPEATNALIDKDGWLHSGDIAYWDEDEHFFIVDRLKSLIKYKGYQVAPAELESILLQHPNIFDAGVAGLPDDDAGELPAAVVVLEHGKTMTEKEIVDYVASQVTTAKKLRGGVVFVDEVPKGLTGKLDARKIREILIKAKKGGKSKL
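Purified P. pyralis luciferase (10nM final) with 10uM D-luciferin and 10uM ATP (Km levels) in 50mM Tris acetate pH 7.5, 10mM Mg acetate, 0.01% Tween-20, 0.05% BSA; qHTS 6-point titration, ~60 µM downward; luminescence read.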
Active calls of the source: *; ? = inconclusive; . = no result given; [ ] = dose if it differs, or a comment. Hits are enriched below; roughly 7.3% of the tested compounds scored in any of these assays. Calls follow the shape of the dose curve; as a rule, active = well fitted curve in the direction sought with a large enough effect; inconclusive = small, poorly fitted or top-dose-only effect, or another doubt; inactive = no such curve, though single readings can be large; an effect the other way counts as inactive or inconclusive. Potency is read from the fitted curve at half-maximal effect.

SMILES	SMN2 splice up	NPC1 prom act	p53 reactivator	ELG1 genotox	Rab9 promoter act	FLuc modulator
O=C(N/N=C/c1cccc([N+](=O)[O-])c1)c1cccs1	13µM*	?	?	?	?	8.5µM*
CC(C)(C)c1ccc(C(=O)NNC(=O)c2ccncc2)cc1	.	9%	-7%	3%	11%	19µM*
O=C(N/N=C/c1cccc(O)c1)c1ccc(COc2ccc3c(c2)CCC3)o1	-27%	?	?	?	?	19µM*
Cc1ccc(C(=O)NC2CCSC2=O)cc1 (stereo unspecified)	-15%	0%	0%	6%	-8%	4%
N/C(=N\OC(=O)COc1ccc(Br)cc1)c1ccncc1	?	14%	?	9%	0%	-17%
O=[N+]([O-])c1nn(-c2ccc3c(c2)OCCO3)n(O)c1=NCCC1=CCCCC1	?	?	26%	?	3.5µM*	?
CC(=O)N1CCc2cc(N=NC3=C(O)CC(C)(C)CC3=O)ccc21	?	4µM*	?	?	1.6µM*	13µM*
O=C(CCc1nc2cccnc2n1Cc1ccccc1)NCc1cccc(Cl)c1	4%	.	.	.	.	-11%
CC(=O)c1cccc(NC(=O)c2c(-c3ccccc3)c(-c3ccccc3)nn(C)c2=O)c1	-9%	.	.	.	.	-4%
O=C(Nc1ccccc1C(=O)Nc1ccncc1)c1cccc([N+](=O)[O-])c1	.	2.8µM*	?	?	2.2µM*	0.095µM*
Cc1cccc(N2CCN(C(=O)Cn3nc(Cc4cccnc4)c4ccccc4c3=O)CC2)c1C	-17%	.	.	.	.	-2%
CC1=NN(Cc2ccccc2)C(=O)/C1=C\c1ccc(N(C)C)cc1	7%	1%	?	7%	-1%	11µM*
Cc1ccc(OC(C)C(=O)O)cc1C (stereo unspecified)	11%	-2%	-8%	-2%	9%	-4%
COc1ccc2c(=O)c(-c3ccc4c(c3)OCO4)coc2c1	11µM*	0.35µM*	?	2.9µM*	0.4µM*	0.67µM*
Cc1cc2cc(OCC(=O)O)ccc2n1C	13%	-1%	2%	-2%	1%	-14%
CC1=NN(c2ccccc2)C(=O)/C1=C/c1cc(C)n(C2CC2)c1C	7%	11%	-1%	8%	14%	2.4µM*
Cc1nc(N/N=C/c2ccc(Br)cc2)cc(N2CCOCC2)n1	.	-11%	6%	-5%	-1%	2%
NS(=O)(=O)c1ccc2nc(NC(=O)c3ccc(Br)o3)sc2c1	18µM*	?	8%	?	?	9.5µM*
CCOc1ccccc1-n1nnnc1SCC(=O)NC(=O)Nc1ccc2c(c1)OCCO2	-15%	1%	4%	-1%	1%	-16%
CCOc1ccc(C(=O)Nc2cccc(C(=O)O)c2)cc1Cl	0.56µM*	?	-12%	-10%	?	0.24µM*
O=C(Nc1ccc(NC(=O)C2CC2)nc1)c1cccc(F)c1	.	?	?	14%	4.5µM*	?
O=C(O)CCCN1C(=O)/C(=C/c2ccc(-c3nc4ccccc4s3)o2)SC1=S	18µM*	10%	10%	14%	-1%	-6%
CCOc1ccccc1NC(=O)CN1C(=O)COc2ccc(C)cc21	.	-5%	.	1%	3%	5%
O=C(OCC(=O)c1c[nH]c2ccccc12)c1cncc(Br)c1	.	.	12%	1%	.	.
CS(=O)(=O)N1CCC2(CC1)CN(C(=O)Nc1ccccc1)C2	3%	.	.	.	.	.
Cc1cc(=O)n2[nH]c(SCc3ccccc3)nc2n1	-13%	-5%	3%	-2%	2%	?
O=C(NC1CC(=O)c2sccc21)c1ccc(Cl)cc1Cl (stereo unspecified)	5µM*	?	1%	?	2.8µM*	17µM*
CCOCC(=O)Nc1nnc(C2CCCCC2)s1	13µM*	?	?	?	?	?
Cc1cccc(C)c1NC(=O)CNC(=O)c1ccc(COc2ccccc2)o1	.	-4%	0%	0%	9%	2%
COc1ccc(Oc2ncc3nc(-c4cccs4)c(=O)n(Cc4cccc(OC)c4)c3n2)cc1	-8%	.	.	.	.	.
